AMA1 RON2 block: AMA1-RON2 (P. falciparum) interaction inhibition. 360,000 compounds, 0.2% hits. AlphaScreen AMA1-biotinylated RON2 peptide binding. Potency, µM (top dose mostly 58.2 µM), hits mostly inhibitors; also: nearly all actives have a fitted effect of over 45% in size
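AMA1 (3D7) with his tag at 25 nM final met compounds first, then biotinylated RON2 peptide at 25 nM; detection used donor plus acceptor beads, 10 µg/mL apiece, read by AlphaScreen after 30 min at room temperature.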
HCV inhibitor: inhibitors of hepatitis C virus infection. 340,000 compounds, 3.4% hits. Potency, µM (highest dose often 41.8 µM), usual class: inhibitors. Huh7.5.1 HCVcc-Cre infection, luciferase reporter, 44 h
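A cell-based infection assay in which seeded cells (1,000 per well) receive test compound after 4 h, are inoculated with HCVcc-Cre at approximately 0.5 moi, and are incubated 44 h before luminescence detection.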
Pf growth 48h: inhibits P. falciparum growth in the first generation, 48 h | Potency, µM (titrated, usually from 28.7 µM), most hits filed as inhibitors | P. falciparum luciferase growth in erythrocytes, 48 h | AID 504832 | 310,000 compounds, 5.9% hits
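Luciferase-expressing parasites in RBCs, 2% Hct / 0.1% parasitemia final; RPMI 1640 + 0.5% Albumax; 37 C, 5% CO2, one generation; luminescence read-out, lower signal = inhibition.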
Pf growth 96h: P. falciparum growth inhibition at 96 hours; P. falciparum luciferase reporter growth, 96 h; Potency, µM (doses to about 28.7 µM), hits mostly inhibitors; 320,000 compounds, 6.9% hits; AID 504834
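P. falciparum expressing integrated firefly luciferase, in erythrocytes at 2% hematocrit, 0.05% parasitemia, incubated with compounds 96 h at 37 C, 5% CO2. Growth inhibition read as loss of luminescence; two-generation exposure targets delayed-death apicoplast inhibitors.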
Hits are given with their value; – = inactive; ? = inconclusive; · = not tested or not shown; [ ] = remark or other dose. Shown are actives, neighbours in structure and some others; about 11% of the full set was active somewhere. Calls follow the shape of the dose curve; as a rule, active = well fitted curve in the direction sought with a large enough effect; inconclusive = small, poorly fitted or top-dose-only effect, or another doubt; inactive = no such curve, though single readings can be large; an effect the other way counts as inactive or inconclusive.

SMILES	AMA1 RON2 block	HCV inhibitor	Pf growth 48h	Pf growth 96h
COc1ccc(CCN2CCCn3c2nc2c3c(=O)n(CC(N)=O)c(=O)n2C)cc1OC	–	–	–	–
NC(=O)CC(NC(=O)Cc1ccc(Br)cc1)c1ccc(NCCN2CCCCC2)c([N+](=O)[O-])c1 (stereo unspecified)	–	–	–	0.01µM
CC1(c2nnc(-c3cccc(Cl)c3)o2)CC(c2ccc(F)cc2)=NO1 (stereo unspecified)	–	–	·	·
Cc1sc2ncnc(SCC(=O)N3CCOCC3)c2c1C	–	–	–	–
COc1ccc(S(=O)(=O)NCC2CCCN(Cc3cn(C)nc3C)C2)cc1 (stereo unspecified)	–	–	–	–
O=C1Nc2ccccc2-n2nnnc2C1N1CCN(CCN2CCOCC2)CC1 (stereo unspecified)	–	·	·	·
Cc1ccc(/C=C/C(=O)c2cc(Br)ccc2OC(=O)c2ccco2)cc1	–	?	13µM	?
COc1ccccc1N1CCNC(C)C1=O (stereo unspecified)	–	–	–	?
CC1(c2nnnn2Cc2ccccc2)CCC(=O)N1CC1CCCCC1 (stereo unspecified)	–	·	·	·
CCc1nc(SCC(=O)Nc2cccc(C(F)(F)F)c2)c2c(=O)n(C)c(=O)n(C)c2n1	–	?	9.28µM	?
CCOc1ccc(N2C(=O)NC(=O)/C(=C\c3ccc(N4CCCCC4)o3)C2=O)cc1	–	–	?	13.1µM
O=C(CSc1nccn1Cc1ccc(F)cc1)NC1CCCCC1	–	·	·	·
CCN(CC)c1cc2c(c3c1ccn3C)C1CCC2O1 (stereo unspecified)	–	·	·	·
CC(=O)c1ccc(NC(=O)c2ccccc2-c2ccccc2C(=O)O)cc1	–	–	–	4.7µM
CC(=O)N1N=C(c2cccc(NS(=O)(=O)c3ccc(C)cc3)c2)CC1c1ccco1 (stereo unspecified)	–	3.16µM	?	?
CN(Cc1ccc(Cl)s1)C(=O)CCl	–	?	9.28µM	1.47µM
COC(=O)N/N=C/c1cc(N=Nc2ccccc2)ccc1O	–	–	?	?
Cc1c[nH]c2cccc(OCC(CNC(C)(C)C)OC(=O)c3ccccc3)c12 (stereo unspecified)	–	–	?	?
Cc1sc2ncnc(NCC3CCCO3)c2c1C (stereo unspecified)	–	13µM	–	–
C=CCCC(=O)N1C[C@@H](CO)[C@@H](NC)C[C@H]1c1ccccc1Br	–	·	·	·
CCOc1cc(C=O)cc(Br)c1OCC(=O)NCCc1ccccc1	–	?	–	–
O=C(Nc1ccc(S(=O)(=O)N2CCOCC2)cc1)c1ccccc1F	–	–	?	–
CCOc1ccc(-c2c(C)n([O-])c3c([n+]2=O)CCCCC3)cc1	–	–	–	–[5.75 µM]
CN(C)C(=O)c1ccc(-c2cc3onc(-c4ccccc4)c3c(=O)n2C)cc1	–	3.5µM	·	·
CSc1nc(-c2ccccc2)[nH]c(=S)c1C(C)=O	–	–	·	9.3µM
SMILES	AMA1 RON2 block	HCV inhibitor	Pf growth 48h	Pf growth 96h
CS(=O)(=O)NCC(c1cccnc1)N1CCN(c2ccccc2F)CC1 (stereo unspecified)	–	–	–	–
CCOC(=O)C1CCN(C(=O)c2cc(COc3ccc(OC)c4ccccc34)on2)CC1	–	–	–	–
CCC(=O)Nc1cc(-c2nn(C)c(=O)c3ccccc23)ccc1OC	–	–	–	?
O=C(Nc1ccc2c(c1)OCO2)c1cc2nc(C3CC3)cc(C(F)(F)F)n2n1	–	–	–	0.042µM
COc1ccc(N/C=C(\C#N)c2nc3ccccc3n2C)c(OC)c1	–	5µM	?	–
O=C(c1cccc(S(=O)(=O)N2CCCCC2)c1)N1CCN(S(=O)(=O)c2ccc(F)cc2)CC1	–	–	·	9.3µM
Cc1ccc(C2/C=C\CC(NC(=O)OCC3c4ccccc4-c4ccccc43)CC(=O)N2Cc2ccccc2)cc1 (stereo unspecified)	–	18µM	·	·
CC(C)c1ccc(NC(=O)C2CCCCN2S(=O)(=O)c2ccccc2)cc1 (stereo unspecified)	–	22µM	?	?
CCCC(=O)N1CCN(c2ccc(NC(=O)c3ccc([N+](=O)[O-])o3)cc2)CC1	–	?	17µM	–
O=C(c1ccccc1Cc1ccccc1)N1CCN(S(=O)(=O)c2ccc(F)cc2)CC1	–	–	?	?
OC(c1ccc(F)c(F)c1)c1ncc(-c2cccc(F)c2)[nH]1 (stereo unspecified)	–	·	·	·

Screens (PubChem)
